Results on 14 compounds are retold here after PubChem BioAssay.

Assay [1] is described as follows: inhibitors of TNFa-induced NFkB p65 translocation, primary screen, imaging, HUVEC, MLSMR starter and 10KST1 sets (AID 438;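 active means inhibition above 20% together with a positive visual image hit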;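 further: compound added about 3h40 before a 20 min TNFalpha stimulation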;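 on inhibition: signal is the nuclear over cytoplasmic p65 intensity ratio per well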). Particulars: HUVEC TNFa-induced p65 nuclear translocation; cell count: measured here: nuclei count (cytotoxicity indicator), at 2.08 µM; inhibition: at 2 µM, stronger effect = higher value, 0% TNFa-plus-vehicle, 100% no-TNFa wells.
The nature of assay [2]: inhibitors of mutant huntingtin aggregation, primary screen, imaging, exon1htt(103Q)mCFP cells, high-content imaging (AID 483;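 active means visual image review flags a hit and inhibition of aggregation exceeds 20%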;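 further: compound exposure lasted 3 days before fixation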;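 on nuclei count: percent of the per-plate median nuclei count of sample wells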). Particulars: exon1htt(103Q)mCFP cell line, aggregate imaging, at 2 µM; inhibition of aggregation: stronger effect = higher value; nuclei count: measured here: cell count, toxicity.
Assay [3] is described as follows: inhibitors of E-selectin induction by TNFa, primary screen, imaging, HUVEC, immunofluorescence, MLSMR starter and 10KST1 sets (AID 487;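 active means visually confirmed hit in the image check and inhibition above 20%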;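 on inhibition: signal is fraction of cell area covered by stained E-selectin grains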;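 on nuclei count: 100% = median nuclei count of all wells on the same plate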). The following applies: HUVEC TNFalpha-induced E-selectin immunofluorescence imaging, at 2 µM; inhibition: stronger effect = higher value; nuclei count: measured here: cell number, toxicity.
In assay [4] the target is Voltage-gated potassium channel subunit beta-2 (Rattus norvegicus) (UniProt P62483). The assay is described as follows: KvBeta enzyme negative modulators, primary screen, biochemical, NADPH fluorescence (AID 622;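 active means fluorescence slope higher than the sample average by over 3 SD, cut at about -0.22 in these data, passing the limit was not always enough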;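 further: slope of raw intensity against log time taken from 70 to 1610 s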). The following applies: recombinant KvBeta, 4-cyanobenzaldehyde reduction, at 10 µM, stronger effect = higher value.
Chain of Voltage-gated potassium channel subunit beta-2 (Rattus norvegicus) (P62483 whole entry, looked up): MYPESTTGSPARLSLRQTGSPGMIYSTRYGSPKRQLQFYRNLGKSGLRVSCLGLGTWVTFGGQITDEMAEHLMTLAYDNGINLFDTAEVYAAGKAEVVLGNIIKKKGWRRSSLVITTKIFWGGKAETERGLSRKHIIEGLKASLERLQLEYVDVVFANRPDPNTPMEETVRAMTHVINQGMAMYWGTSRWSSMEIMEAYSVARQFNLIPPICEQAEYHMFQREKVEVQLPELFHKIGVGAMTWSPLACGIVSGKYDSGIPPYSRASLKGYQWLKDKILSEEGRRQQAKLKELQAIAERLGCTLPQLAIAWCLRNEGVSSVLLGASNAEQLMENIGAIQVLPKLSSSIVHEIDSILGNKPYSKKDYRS
Assay [5] shares this target. The assay is described as follows: KvBeta positive modulators, primary screen, biochemical, NADPH fluorescence (AID 623;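 active means NADPH fluorescence slope more negative than the mean of all samples by about 3 SD, 99.7% confidence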;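 further: fluorescence intensity change per second fitted from 20 to 320 s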). Particulars: Recombinant KvBeta, NADPH fluorescence decrease slope, 10 min; at 10 µM; stronger effect = lower value.
Assay [6] concerns the target Muscarinic acetylcholine receptor M4 (Homo sapiens) (UniProt P08173). Nature of the assay: compounds altering M4/GIRK thallium flux, either direction, primary screen, M4 allosteric agonist project, cell-based, HEK293 M4/GIRK, BTC-AM (AID 625;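 active means fluorescence slope after compound addition differing from the mean of all tested samples at 99.7% confidence, mostly higher but some lower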;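 further: thallium influx through GIRK channels coupled to M4 in HEK293 cells with BTC-AM dye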). Particulars: at 10 µM, actives lie on both sides.
A short description of assay [7]: inhibitors of Sendai virus-induced IRF3 signaling, primary screen, TLR/RLR signaling modifier project, cell-based, Sendai virus stimulus, luciferase, 10K MLSCN set (AID 602276;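 active means inhibition at or above 50% at 10 µM; inactive means inhibition below 50%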;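 further: firefly luciferase from ISG56 promoter only with Renilla not read in this screen; 0% = Sendai virus plus DMSO and 100% = medium plus DMSO without virus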). Particulars: HEK293 RL24 IRF3 luciferase reporter, at 10 µM, stronger effect = higher value. (In general: Reporter assays use an easily measured gene product as a stand-in for the process of interest.)

Assay [8] in a line: inhibitors of poly I:C-induced TLR3 signaling, primary screen, cell-based, poly I:C stimulus, luciferase, 10K MLSCN set (AID 602277). Particulars: HEK293-TLR3 RL24 IRF3 luciferase reporter, at 10 µM, stronger effect = higher value.

Active and inactive are the calls of the source.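 How the source made its calls, unless noted: active means inhibition of the reporter signal at or above 50%; inactive means inhibition below 50%.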

Chain of Muscarinic acetylcholine receptor M4 (Homo sapiens) (P08173 whole entry, looked up): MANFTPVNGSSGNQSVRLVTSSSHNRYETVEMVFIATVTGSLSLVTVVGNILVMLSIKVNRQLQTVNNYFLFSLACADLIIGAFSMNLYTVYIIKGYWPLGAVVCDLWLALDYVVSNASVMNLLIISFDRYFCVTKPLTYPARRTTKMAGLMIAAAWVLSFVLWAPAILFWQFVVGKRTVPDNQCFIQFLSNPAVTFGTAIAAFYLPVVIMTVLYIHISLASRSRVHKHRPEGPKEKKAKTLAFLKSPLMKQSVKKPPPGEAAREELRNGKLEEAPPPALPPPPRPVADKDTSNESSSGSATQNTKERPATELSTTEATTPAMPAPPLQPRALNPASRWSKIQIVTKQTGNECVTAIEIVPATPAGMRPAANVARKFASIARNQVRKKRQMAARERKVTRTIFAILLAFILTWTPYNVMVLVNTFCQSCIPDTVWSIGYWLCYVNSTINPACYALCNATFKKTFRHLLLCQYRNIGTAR

Usually inhibition stands for the change of the read-out against control, counted positive when it falls. For `CN(CCCC(=O)Nc1ccncc1)S(=O)(=O)c1ccc(Cl)cc1`, the cell count in assay [1] is 573. Also, the inhibition in assay [1] was -5.7% (inactive); in assay [3] it was -18.9% (inactive); in assay [7] it was -14.2% (inactive); in assay [8], -29.3% (inactive). For the same compound, the inhibition of aggregation in assay [2] is -13.4% (inactive). Further, the nuclei count in assay [2] is 106%; in assay [3], 127%. In addition, the fluorescence slope is -0.584 (inactive) in assay [4] and 0.00791 (inactive) in assay [6]. Further, the NADPH fluorescence slope in assay [5] is 2.2e-07 (inactive).

Turning to `C=C(C)CSc1nnc(-c2cccc(S(=O)(=O)N(C)C)c2)n1-c1cc(OC)ccc1OC`, the cell count in assay [1] came out at 712. The inhibition in assay [1] is -12.2% (inactive); in assay [3], -12.6% (inactive); in assay [7], 18.8% (inactive); in assay [8], 34.6% (inactive). Besides, in assay [2], the inhibition of aggregation was 31.2% (active). Further, the values for the nuclei count in assay [2] and in assay [3] were 123% and 107%, respectively. The fluorescence slope in assay [4] was -0.576 (inactive); in assay [6], 0.00586 (inactive). For the same compound, in assay [5], the NADPH fluorescence slope was 4e-05 (inactive).

For the compound `COCCn1nnnc1C(c1cc2cc(C)cc(C)c2[nH]c1=O)N1CCN(c2ccccc2F)CC1` (centres undefined), the cell count in assay [1] was determined as 660. Besides, the inhibition in assay [1] is 10.1% (inactive); in assay [3], 13.5% (inactive); in assay [7], 16.8% (inactive); in assay [8], 29.8% (inactive). Besides, the inhibition of aggregation in assay [2] is -11% (inactive). Further, the figures for the nuclei count in assay [2] and in assay [3] were 80.7% and 130%, respectively. Besides, the fluorescence slope in assay [4] was -0.413 (inactive); in assay [6], 0.00818 (inactive). The NADPH fluorescence slope in assay [5] was 0.000111 (inactive).

For `CCn1c(SCC(=O)c2ccc3c(c2)OCCO3)nnc1-c1ccco1`, the cell count in assay [1] was 571. The inhibition in assay [1] is -38.8% (inactive); in assay [3], -52.3% (inactive); in assay [7], 11.1% (inactive); in assay [8] it was 0.911% (inactive). In assay [2], the inhibition of aggregation was -1% (inactive). The nuclei count in assay [2] worked out at 115%; in assay [3], 117%. Moreover, the fluorescence slope was -0.514 (inactive) in assay [4] and 0.00561 (inactive) in assay [6]. In addition, the NADPH fluorescence slope in assay [5] is -2.2e-05 (inactive).

`COC(=O)c1cc(Br)ccc1-c1ccc(/C=N/n2nnnc2N)o1`: the cell count in assay [1] was 438. The inhibition was 1% (inactive) in assay [1], -56% (inactive) in assay [3], 15.2% (inactive) in assay [7] and 24.4% (inactive) in assay [8]. The inhibition of aggregation in assay [2] is -4.4% (inactive). In addition, the nuclei count was found to be 97.9% in assay [2] and 111% in assay [3]. The fluorescence slope in assay [4] is -0.531 (inactive); in assay [6], 0.00728 (inactive). In assay [5], the NADPH fluorescence slope was -2.3e-05 (inactive).

With `Cc1cncn1CCc1nc2c3ccccc3nc(=S)n2[nH]1`, the cell count in assay [1] amounted to 537. Moreover, the inhibition in assay [1] is 0% (inactive); in assay [3], -141% (inactive); in assay [7] it was 17% (inactive); in assay [8] it was 28.8% (inactive). For the same compound, the inhibition of aggregation in assay [2] is 4.4% (inactive). For the same compound, the nuclei count in assay [2] was 67.3%; in assay [3], 110%. Moreover, the fluorescence slope in assay [4] is -0.432 (inactive); in assay [6], 0.00558 (inactive). For the same compound, the NADPH fluorescence slope in assay [5] is 1.4e-06 (inactive).

On to `CN(C(=O)c1ccncc1)C1CC(C)(C)N(O)C(C)(C)C1`, for which the cell count in assay [1] was 344. In addition, the inhibition was 2.8% (inactive) in assay [1], -67.4% (inactive) in assay [3], -0.539% (inactive) in assay [7] and 8.86% (inactive) in assay [8]. The inhibition of aggregation in assay [2] is -9.8% (inactive). Further, the results for the nuclei count in assay [2] and in assay [3] were 103% and 119%, respectively. Also, the fluorescence slope is -0.592 (inactive) in assay [4] and 0.00587 (inactive) in assay [6]. Moreover, the NADPH fluorescence slope in assay [5] was -2.2e-05 (inactive).

For `CCCCCc1c(O)c2ccccc2[nH]c1=O`, in assay [1], the cell count is 596. Also, the inhibition in assay [1] was -9.8% (inactive); in assay [3], -4.6% (inactive); in assay [7] it was 11.7% (inactive); in assay [8], 13.8% (inactive). In addition, in assay [2], the inhibition of aggregation was -15.9% (inactive). In addition, the results for the nuclei count in assay [2] and in assay [3] were 109% and 87%, respectively. The fluorescence slope in assay [4] is -0.565 (inactive); in assay [6], 0.00337 (inactive). In assay [5], the NADPH fluorescence slope was -9.6e-05 (inactive).

Turning to `O=C(O)c1ccccc1C(=O)Nc1ccccc1`, the cell count in assay [1] is 476. Besides, the inhibition in assay [1] is -6% (inactive); in assay [3], -88.4% (inactive); in assay [7], 5.22% (inactive); in assay [8] it was 8.4% (inactive). In addition, in assay [2], the inhibition of aggregation was -8.6% (inactive). For the same compound, the nuclei count in assay [2] came out at 82.7%; in assay [3], 143%. Also, the fluorescence slope in assay [4] is -0.5 (inactive); in assay [6] it was 0.00478 (inactive). In addition, in assay [5], the NADPH fluorescence slope was -0.000287 (inactive).

Regarding `CC1(C)Cc2nc3oc4c(N(CCO)Cc5ccccc5)ncnc4c3cc2CO1`, the cell count in assay [1] turned out to be 558. Also, the inhibition in assay [1] is 6.7% (inactive); in assay [3] it was -29.7% (inactive); in assay [7], -1.42% (inactive); in assay [8], 5.17% (inactive). Besides, the inhibition of aggregation in assay [2] is -1.1% (inactive). Besides, the nuclei count in assay [2] was 101%; in assay [3], 122%. Besides, the fluorescence slope in assay [4] was -0.27 (inactive); in assay [6], 0.0057 (inactive). Further, the NADPH fluorescence slope in assay [5] is -1.6e-05 (inactive).

Take `Brc1ccc(-c2nnc3sc(CN4CCC5(CC4)OCCO5)cn23)cc1`: the cell count in assay [1] amounted to 414. For the same compound, the inhibition in assay [1] is 3.2% (inactive); in assay [3] it was -185% (inactive); in assay [7] it was 11.1% (inactive); in assay [8], 14% (inactive). Further, the inhibition of aggregation in assay [2] was -6.9% (inactive). The nuclei count in assay [2] came to 112%; in assay [3], 130%. Moreover, the results for the fluorescence slope in assay [4] and in assay [6] were -0.57 (inactive) and 0.00615 (inactive), respectively. Also, the NADPH fluorescence slope in assay [5] was -1.2e-05 (inactive).

For the compound `Cc1cc(C(=O)Nc2cccc(O)c2)c(C)o1`, in assay [1], the cell count was 477. For the same compound, the inhibition was 9.9% (inactive) in assay [1], -76.5% (inactive) in assay [3], 0.52% (inactive) in assay [7] and -20.8% (inactive) in assay [8]. Besides, in assay [2], the inhibition of aggregation is 2.6% (inactive). In addition, the nuclei count in assay [2] was found to be 78.5%; in assay [3], 112%. The fluorescence slope is -0.566 (inactive) in assay [4] and 0.00709 (inactive) in assay [6]. Moreover, the NADPH fluorescence slope in assay [5] was -5.1e-05 (inactive).

Turning to `CN(c1cccc(NC(=O)COc2ccccc2)c1)S(C)(=O)=O`, the cell count in assay [1] turned out to be 226. Further, the inhibition in assay [1] was 7.2% (inactive); in assay [3] it was -143% (inactive); in assay [7] it was -58.9% (inactive); in assay [8], -120% (inactive). Moreover, the inhibition of aggregation in assay [2] was 21.6% (inactive). The values for the nuclei count in assay [2] and in assay [3] were 91.6% and 111%, respectively. In addition, the fluorescence slope is -0.49 (inactive) in assay [4] and 0.00411 (inactive) in assay [6]. In assay [5], the NADPH fluorescence slope was 6.4e-05 (inactive).

With `FC(F)(F)COc1nc(N2CCCCC2)nc(N2CCNCC2)n1`, the cell count in assay [1] came to 372. In addition, the inhibition was -7.9% (inactive) in assay [1], 13.6% (inactive) in assay [3], 4.6% (inactive) in assay [7] and 21.6% (inactive) in assay [8]. Also, the inhibition of aggregation in assay [2] is -3.5% (inactive). The nuclei count in assay [2] was 99.5%; in assay [3], 109%. Moreover, the fluorescence slope in assay [4] was -0.321 (inactive); in assay [6], 0.00559 (inactive). For the same compound, the NADPH fluorescence slope in assay [5] is -5.4e-05 (inactive).
